Screens deposited in PubChem by National Center for Advancing Translational Sciences (NCATS).
Hits are enriched below; roughly 2.1% of the tested compounds scored in any of these assays.
Abeta rescue – compounds reversing amyloid beta toxicity in yeast; yeast expressing A-beta42, growth rescue, OD600, 48 h; response scale: 0% DMSO, 100% iron-clioquinol control; Potency, µM (doses to about 46.1 µM), most hits filed as activators; hit rate 0.063% among 410,000; AID 1347071; further: nearly all actives have a fitted effect of over 55% in size
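Yeast A-beta toxicity model in growth medium with pinned compounds, 48 h at 30 C; growth read as absorbance at 600 nm. Normalized to FeCl3/clioquinol equimolar mix (positive) and DMSO (negative).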
aSyn yeast inh – inhibitors of alpha-synuclein toxicity in yeast | Potency, µM (top dose mostly 46.1 µM), hits mostly activators | Yeast expressing alpha-synuclein, growth rescue, BacTiter-Glo, 24 h | hit rate 0.14% among 370,000; further: nearly all actives have a fitted effect of over 65% in size
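Readout is rescue of growth in alpha-synuclein-expressing yeast, so inhibitors of toxicity appear as activators. Growth after 24 hr at 30 deg C in galactose medium is quantified by luminescence.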
TDP43 rescue – rescues yeast growth from TDP-43 toxicity. hit rate 1.8% among 410,000. TDP-43 expressing yeast growth rescue, BacTiter-Glo, 24 h. AID 652104. Potency, µM (top dose mostly 46.1 µM), most hits filed as activators; further: nearly all actives have a fitted effect of over 50% in size
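Cell-based yeast growth screen: TDP-43 expression induced in galactose, inoculum OD600=0.02 after raffinose pregrowth to mid-log. Read-out BacTiter-Glo luminescence at 24 hr, 30 deg C; inhibition of toxicity seen as signal increase.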
FUS suppressor – suppressors of FUS proteinopathy in yeast; Potency, µM (highest dose often 76.6 µM), hits mostly activators; AID 1347120; S. cerevisiae FUS-expressing, growth rescue, OD600, 24 h; hit rate 0.24% among 390,000; further: nearly all actives have a fitted effect of over 55% in size
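Absorbance at 600 nm, taken 24hr after compound addition, measured rescue of FUS-yeast growth at 30C. Induction used 2% galactose with seeding at OD 0.005. Controls: CP55940 from 92uM final, DMSO only.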
A number is an active result; . = inactive; ? = inconclusive; / = not tested or not shown; [ ] = another dose, or the depositor's remark. The call rests on the fitted dose curve; in most records, active means well fitted curve in the direction sought with a large enough effect; inconclusive means small, poorly fitted or top-dose-only effect, or another doubt; inactive means no such curve, though single readings can be large; an effect the other way counts as inactive or inconclusive.

SMILES	Abeta rescue	aSyn yeast inh	TDP43 rescue	FUS suppressor
CCOC(=O)/C=C(\C)Sc1cc(=O)oc2ccccc12	.	.	14µM	.
CC1(C)Cc2cccc(OCC(=O)Nc3ccccc3F)c2O1	.	?	?	.
CCCOc1cccc(C(=O)N(Cc2ccccc2)C2CCS(=O)(=O)C2)c1 (configuration not stated)	.	.	.	.
CCOC(=O)c1ccc(NC(=O)c2c(NCc3cc(OC)c(OC)cc3OC)sc3c2CCCC3)cc1	.	/	.	?
CN(CC(=O)Nc1ccccc1Cl)C(=O)c1cc2c(s1)CCCCC2	.	.	.	.
CC(=O)Oc1c(Cl)c(N2CCOCC2)c(OC(C)=O)c2ccccc12	.	.	10µM	.
CCOC(=O)CSc1nc(N)c(C(=O)Nc2ccc(N(C)C)cc2)s1	.	.	.	32µM
COc1ccc(CN2C(=O)NC3(CCCCC3)C2=O)cc1F	.	.	.	.
Cc1ccc(C)c(S(=O)(=O)Nc2ccc(O)cc2)c1	.	.	.	.
O=C(NNc1nc2ccc(Cl)cc2s1)c1cc(-c2cccs2)nc2ccccc12	?	?	4.47µM	.
O=C(OCc1ccccc1F)c1cc([N+](=O)[O-])ccc1N1CCOCC1	.	.	35µM	/
CC(Sc1nnc(Cc2cccs2)n1C1CC1)C(=O)NC1CCS(=O)(=O)C1 (configuration not stated)	.	.	.	.
O=C(NCCCc1ccccc1)[C@H](Cc1c[nH]c2ccccc12)NC1(C(=O)NCCc2c[nH]c3ccccc23)CCOCC1	/	/	/	22µM
O=C(NC1CCSc2ccccc21)c1cc([N+](=O)[O-])ccc1N1CCOCC1 (configuration not stated)	.	.	35µM	.
CCC(C)NC(=O)c1c(N)n(/N=C/c2ccccn2)c2nc3ccccc3nc12 (configuration not stated)	.	.	.	.
CC1CN(C(=O)c2cccc(COc3ccccc3Cl)c2)CC(C)O1 (configuration not stated)	.	.	.[0.397 µM]	.
COc1ccc2ccccc2c1/C=N/Nc1cccc(C(=O)O)c1	.	.	20µM	.
O=C(Nc1ccc(Cl)cc1)c1csc(COCCO)n1	.	.	.	.
Cc1ccc(S(=O)(=O)Nc2cccnc2Oc2ccc(Cl)cc2)cc1	.	.	20µM	.
O=C(OCCCOc1ccc(F)cc1)c1ccc(O)cc1O	.	.	13µM	.
CCN(CC)C(=O)c1sc2nc(-c3ccccn3)[nH]c(=O)c2c1C	.	.	.	.
C=CCNC(=O)/C(C#N)=C/c1cc(Br)ccc1OC	.	.	11µM	.
CCc1ccc(NC(=S)N(Cc2ccccc2)Cc2ccccn2)cc1	13µM	.	?	.
N/C(=N\OC(=O)c1ccc([N+](=O)[O-])cc1)c1ccc(Br)cc1	.	.	.	.
CCOC(=O)[C@]12CCCC=C1N(Cc1ccc(Cl)cc1Cl)C(=O)[C@H](CC(=O)N1CCN(C(=O)c3ccco3)CC1)C2	.	.	16µM	18µM
SMILES	Abeta rescue	aSyn yeast inh	TDP43 rescue	FUS suppressor
N/C(=N\OC(=O)c1ccc(Br)cc1)c1cccc([N+](=O)[O-])c1	.	.	10µM	.
COc1ccc(OC(F)(F)F)cc1CC1(C)C(=O)Nc2ccc(-c3ccsc3)cc21 (configuration not stated)	.	.	14µM	.
O=C(Cc1coc2cc3c(cc12)CCC3)NCC1(N2CCCCC2)CCCCC1	.	.	.	.
CCOc1ccccc1C(=O)Nc1ccc(S(=O)(=O)N2CCOCC2)cc1	.	.	.	.
O=S(=O)(c1cccc(S(=O)(=O)N2CCOCC2)c1)N1CCCCCC1	.	.	.	.
Cc1cc(C(=O)Nc2ccc(Nc3ccccc3)cc2)ccc1[N+](=O)[O-]	.	.	13µM	.
C=CCn1c(C(CCC(C)C)CC(C)(C)O)n[nH]c1=S (configuration not stated)	.	.	.	.
CCCCN(C(=O)C1CCN(C(=O)c2ccccc2C)CC1)c1c(N)n(CCC)c(=O)[nH]c1=O	.	.	.	.
COc1ccc(-c2cc3c(c4c2ccn4C)C2CCC3O2)cn1 (configuration not stated)	.	?	12.6µM	.
COc1cccc(N2CCN(S(=O)(=O)c3ccc(-c4ccno4)cc3OC)CC2)c1	.	/	13µM	.
COc1cccc(OCCNc2cc(N3CCOCC3)ccc2[N+](=O)[O-])c1	.	.	17.8µM	.
CC(=O)Nc1cc(-c2ccc(F)cc2)cn2c(-c3ccc(S(C)(=O)=O)cc3)cnc12	.	.	.	?
CC1(Cc2ccc(F)c(Cl)c2)C(=O)Nc2c(Cl)cccc21 (configuration not stated)	.	3.5µM	22µM	.
Cc1c(C)c2ccc(O[C@@H]3O[C@H](CO)[C@H](O)[C@H](O)[C@H]3O)cc2oc1=O	.	.	.	.
O=[N+]([O-])c1cc(/C=N/N2CCOCC2)cs1	.	.	?	.
CCOc1cc(S(=O)(=O)NC2CCCC2)ccc1Cl	.	.	20µM	.
Cc1ccc(C)c(N2CCN(C(=O)CC3Sc4ccccc4NC3=O)CC2)c1 (configuration not stated)	.	?	22µM	?
CCN(CC(=O)NC(C)(C)C)C(=O)COc1c(Cl)cc(Cl)c2ccc(C)nc12	?	.	28µM	.
COC(=O)[C@]1(C)N[C@H](CN(C)S(=O)(=O)c2ccc(-c3ccccc3)cc2)[C@@H]2C(=O)N(C)C(=O)[C@@H]21	.	3.2µM	.	.
CCOc1ncccc1C(=O)Nc1ccc(F)cc1	.	.	.	.
COC(=O)c1cc(C)nc2c1c(=O)nc(SCc1cc(C)ccc1C)n2C1CC1	.	/	.	.
N#CC1(c2ccccc2)CCCN1C(=O)c1ccccc1Cl (configuration not stated)	.	.	.	.
COc1ccc(Cl)cc1NC(=O)c1c(-c2ccccc2)noc1C	.	.	.	.
CC(C)(C)OC(=O)N1CCC(NC(=O)c2nc[nH]c2C(=O)NC2CCN(C(=O)OC(C)(C)C)CC2)CC1	.	.	.	11µM
CCOc1ccccc1NS(=O)(=O)c1c(C(=O)OC)sc2cccc(F)c12	.	/	.	.
SMILES	Abeta rescue	aSyn yeast inh	TDP43 rescue	FUS suppressor
CC(NC(=O)c1ccco1)c1nc(-c2ccc(C(C)(C)C)cc2)no1 (configuration not stated)	.	.	.	.
C#CCOCC1CN(c2ccccc2)C(=O)O1 (configuration not stated)	.	.	.	.
Cc1cccc(C)c1NC(=O)c1ccc(-c2cc(F)ccc2F)o1	.	.	11µM	.
CCOc1ccc(C(=O)NC(=S)Nc2ccccc2N2CCCCC2)cc1[N+](=O)[O-]	.	.	.	.
COc1ccc(C(=O)Nc2ccc(S(=O)(=O)N3CCOCC3)cc2)cc1OC	.	.	.	.
Cc1c(C#N)c2n(c1C)CCCC(=O)N2	.	.	.	.
O=c1cc2c(nn1Cc1cccc([N+](=O)[O-])c1)-c1ccccc1CC2	.	.	28µM	.
COc1ccccc1NC(=O)CSc1ncn(-c2ccccc2)n1	.	.	10µM	/
Clc1ccccc1Nc1nc(-c2cccnc2)cs1	.	.	.	.
O=C(COC(=O)C1CCN(c2ccc(C(F)(F)F)cn2)CC1)NCc1ccccc1	.	.	22µM	.
O=C(NCc1ccccc1)c1ccc(=O)oc1	.	.	.[1.82 µM]	.
C=C(C)CNC(=S)N/N=C/C1=CCC2CC1C2(C)C (configuration not stated)	.	.	18µM	/
